# Reference: PubChem BioAssay AID686979 (National Center for Advancing Translational Sciences (NCATS), 2013)
# The campaign covered roughly 420,000 compounds. About 50,000 (12%) were called active. Entries that show only a call come without a potency. Roughly 26% stayed inconclusive and do not appear here. Calls follow the shape of the dose curve; as a rule, active = well fitted inhibition curve with a large enough effect; inconclusive = small, poorly fitted or top-dose-only effect; inactive = flat fitted curve, though single readings scatter. The sample as a whole holds a higher share of actives than the screen did.
# Experiment: qHTS for Inhibitors of human tyrosyl-DNA phosphodiesterase 1 (TDP1): qHTS in cells in presence of CPT; also: nearly all actives have a fitted effect of over 55% in size
# Settings: chicken DT40 Tdp1-/-;hTDP1 cells + 20 nM CPT, ATP luminescence, 48 h; series mostly up to 46.2 µM
# Excerpt: Human tyrosyl-DNA phosphodiesterase 1 (TDP1) is a novel repair gene, and we propose to use it as a new target for anticancer drug development. TDP1 is not an essential protein, but under treatment with topoisomerase I poison (camptothecin: CPT), TDP1 works as a critical factor for cell survival. To directly identify novel TDP1 inhibitors active in a cellular environment, we have knocked-out the Tdp1 gene in chicken DT40 cells (Tdp1-/-) and generated a complemented counterpart cells that contains a stable transfection of the human TDP1 gene (Tdp1-/-;hTDP1 cells). For the primary screen, Tdp1-/-;hTDP1 cells will be exposed to small molecules in the presence or absence of CPT, and their growth kinetics will be evaluated after 48 hours by measuring ATP activity. […] The hit compounds will then be evaluated in the presence or absence of CPT using Tdp1-/- cells. […] In tertiary assays, biochemical gel-based assays will be used to assess whether the hit compounds specifically target TDP1. To this end, we have screened this cell line against the MLSMR in two primary screens. In one screen we add CPT and in the other we screen in the absence of CPT; this AID represents the screen where CPT was present. NIH Chemical Genomics Center [NCGC] NIH Molecular Libraries Probe Centers Network [MLPCN] MLPCN Grant: MH095538 Assay Submitter (PI): Yves Pommier, NCI
# DT40-hTDP1 cells with 20 nM Camptothecin (add 20 microL of 1 mM CPT stock in 1 L of cell culture medium) were dispensed at 400 cells/5microL/well in tissue culture treated 1536-well white wall/solid bottom assay plates (Greiner Bio-One North America, NC, U.S.A.) using a Multidrop Combi 8 channel dispenser (Thermo Fisher, Waltham, MA, USA). 23 nL compounds and controls were transferred using the pin tool (Kalypsys, San Diego, CA, USA) to the assay plates. The assay plates were then incubated at 37 masculineC for a minimum 48 hr. Three microL of Cell Titer Glo solution was added to the plates and incubated at RT in dark for 30 min. Luminescence was read using ViewLux (Perkin Elmer) with 1 sec exposure slow speed, high gain and 2x binning.
# Potency is read from the fitted curve at half-maximal effect.
row,Compound,Potency
1,COc1ccccc1N1CCN(c2ncnc3onc(-c4cccc(Cl)c4)c23)CC1,inactive
2,COc1ccc(C(=O)Nc2ccccc2C(=O)NCc2ccco2)cc1,inactive
3,Cc1cccc(Nc2cc(C)nc(-n3nc(C)cc3C)n2)c1,3.26 µM (active)
4,N#CCCN(C(=S)Nc1ccc(Cl)c(Cl)c1)C1CCCCC1,inactive
5,COc1ccc(NC(=O)c2sc(N)nc2-c2ccccc2)cc1,inactive
6,COc1ccc(CCNc2cc(N3CCN(C(=O)c4ccccc4OC)CC3)ccc2[N+](=O)[O-])cc1OC,5.8 µM (active)
7,Cc1ccc(SCC(=O)N2CCN(c3ccc(F)cc3)CC2)cc1,inactive
8,O=C(NCc1ccccc1)c1ccc(S(=O)(=O)Nc2cccc(C(F)(F)F)c2)cc1,inactive
9,CCS(=O)(=O)Nc1cc(C(=O)N2C[C@@H](C)O[C@@H](C)C2)c2c(c1)nc(-c1ccccc1)n2C,inactive
10,COC(=O)c1cc2nc(-c3ccccc3)cc(C(F)(F)F)n2n1,inactive
11,Nc1ccn(CC(=O)N2CCN(c3ccccn3)CC2)c(=O)n1,inactive
12,CCN1CCN(Cc2c(O)ccc3c(=O)c(-c4ccc(OC)c(OC)c4)c(C(F)(F)F)oc23)CC1,inactive
13,COc1cccc(N2CC(NS(=O)(=O)c3cccs3)CC2=O)c1 (stereo unspecified),inactive
14,O=C(/C(=C/c1cccc(Cl)c1)c1nc2ccccc2[nH]1)c1ccccc1,16.4 µM (active)
15,CCc1ccc(NC(=O)CN2C(=O)CSC2=O)cc1,inactive
16,O=c1c2ccccc2nc2n1C1(CCCCC1)Cc1ccccc1-2,16.4 µM (active)
17,Cc1nc(-c2ccc(Cl)cc2)sc1C(=O)NN,inactive
18,O=[N+]([O-])c1ccc(N2CCOCC2)cc1,inactive
19,CCCCNCCS(=O)(=O)NCc1ccccc1,inactive
20,CCN(Cc1ccccc1)Cc1c(O)ccc2c(=O)c(-c3ccc(Cl)cc3Cl)coc12,inactive
21,Cc1c(C(=O)O)nnn1-c1nonc1N,inactive
22,COc1cc2c(=O)n(C)c3ccccc3c2cc1OC,13 µM (active)
23,CSc1ccc(CN2CCC2(C)C(=O)NCc2ccccc2Br)cc1 (stereo unspecified),18.4 µM (active)
24,Cn1c(=O)c2c(nc(SCC(=O)Nc3ccc(F)cc3)n2Cc2ccccc2)n(C)c1=O,4.61 µM (active)
25,CCn1c(O)c(N=NC(=O)c2cccc(S(=O)(=O)N3CCCCC3)c2)c2ccccc21,14.6 µM (active)
26,CNC(=O)c1sc(NCc2ccccc2OC)nc1C,inactive

row,Compound,Potency
1,CN(C(=O)COc1nnc(-c2cccs2)c(-c2cccs2)n1)c1ccccc1,23.1 µM (active)
2,O=C(Cn1nnc(-c2ccccc2)n1)NCc1ccc2c(c1)OCO2,inactive
3,CC1(c2ccc(Cl)cc2Cl)NC(=O)N(CC(=O)Nc2cccnc2Cl)C1=O (stereo unspecified),inactive
4,CCCCOc1ccc(C(=O)NN2CCN(C)CC2)cc1,inactive
5,CSCCC(NC(=O)COc1ccccc1)C(=O)OCCOc1ccc(F)cc1 (stereo unspecified),inactive
6,O=C1C=C(c2cccc(Cl)c2)C[C@@H](c2ccc(F)cc2)C1,inactive
7,O=C(Cc1cccs1)Nc1ccc([N+](=O)[O-])cc1,inactive
8,Cc1nc(C(F)(F)F)ccc1C(=O)N1CCC1(C)C(=O)NS(=O)(=O)c1ccc(F)cc1F (stereo unspecified),inactive
9,O=c1c2c3c(sc2n(CCN2CCCC2)c(=O)n1Cc1ccccc1)CCCCC3,13 µM (active)
10,CCOC(=O)[C@H](CCc1ccccc1)N[C@@H](C)C(=O)N1CC2(C[C@H]1C(=O)O)SCCS2,inactive
11,O=C1Cc2cc(S(=O)(=O)Nc3cccc(F)c3)ccc2N1,inactive
12,CC(CCc1ccccc1)NCC(O)c1cccc([N+](=O)[O-])c1 (stereo unspecified),inactive
13,Cc1cc(C)cc(OCC(=O)OCC(=O)NC2CCCC2)c1,inactive
14,O=C(NCc1cccnc1)c1cc(S(=O)(=O)N2CCOCC2)c(Cl)cc1Cl,inactive
15,CC1CCN(S(=O)(=O)c2ccc(S(=O)(=O)NCc3cccnc3)cc2)CC1,inactive
16,O=C(C[C@H]1C/C=C\C[C@@H](NC(=O)OCC2c3ccccc3-c3ccccc32)C(=O)O[C@@H](c2ccccc2)CNC1=O)N[C@H](CO)Cc1ccccc1,10.3 µM (active)
17,CC(C)(C)c1ccc(S(=O)(=O)N2CCN(C(=O)c3ccc4c(c3)C(=O)N(Cc3ccncc3)C4=O)CC2)cc1,inactive
18,O=C(CSc1nc2ccccc2c(=O)n1CCCO)NC1CC1,inactive
19,COC(=O)c1c(NC(=O)C(=O)N2CCCCC2)sc2c1CC(C)(C)OC2,inactive
20,CCOC(=O)c1c(C)oc2cc(Br)c(OCC(N)=O)cc12,inactive
21,COc1cc2c(cc1OC)C(Cc1cc(OC)c(OC)cc1[N+](=O)[O-])=NCC2,5.17 µM (active)
22,Cc1cccc(C(=O)Nc2ccccc2-c2nnn(CC(=O)Nc3ccc4c(c3)OCCO4)n2)c1,inactive
23,O=C1CCC(C(=O)Nc2ccc(OC(F)F)cc2)N1 (stereo unspecified),inactive
24,COc1cc2ccc(C(C)=O)c(O)c2cc1OC,inactive
25,O=c1c(-c2cccc(Cl)c2)c[nH]n1-c1ccccc1,inactive
